The values that follow come from PubChem BioAssay (EPA / NIEHS).

The target in assay [1] is rat Gamma-Aminobutyric Acid Type A Receptor BDZ, alpha 6 site (GABARa6), Gabra6 (gene 29708) (UniProt P30191). Briefly: NVS_LGIC_rGABARa6: NovaScreen (NVS) Ligand-Gated Ion Channel Assay for rat Gamma-Aminobutyric Acid Type A Receptor BDZ, alpha 6 site (GABARa6) (AID 2283339). A digest of the protocol:
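Actives from a 25 uM duplicate screen were retested in concentration series (max 50 uM). Specific radioligand displacement from rat cerebellar membranes was counted by filter-based scintillation at 1 h; DMSO served as baseline.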

Assay [2] has as its target rat Glycine Receptor, Strychnine-sensitive (GlyRStrySens), Glra1 (gene 25674) (UniProt P07727). Briefly: NVS_LGIC_rGlyRStrySens: NovaScreen (NVS) Ligand-Gated Ion Channel Assay for rat Glycine Receptor, Strychnine-sensitive (GlyRStrySens) (AID 2283341). A digest of the protocol:
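Radioligand displacement on rat spinal cord membranes, 1 hr, filter scintillation read-out. Single-concentration duplicate screen at 25 uM; chemicals meeting threshold (e.g., 30% inhibition) rerun in concentration-response up to 50 uM. Loss of binding fitted versus DMSO.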

Assay [3] deals with Estrogen receptor (Homo sapiens) (UniProt P03372). Briefly: NVS_NR_hER: NovaScreen (NVS) Nuclear Receptor Binding Assay for human Estrogen Receptor (ER) (AID 2283348). The method in brief: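 MCF7-derived receptor extract, radiolabelled ligand, competitive displacement. Read: scintillation counts at 18 h. DMSO = negative control/baseline. Primary 25 uM duplicate; follow-up concentration–response.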

For assay [4] the target is unchanged. Nature of the assay: OT_ER_ERaERa_1440: Odyssey Thera (OT) 24-hour HEK293T Protein-Complementation Assay for Estrogen Receptor-alpha/-alpha Homodimer (AID 2283349).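 Also: hits raise fluorescence above DMSO for agonists and antagonists alike.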 A digest of the protocol:
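Cells (HEK293T) carrying the fragment-tagged ERα LBD (aa 310-547) pair are treated with chemical for 24 hours. Nuclear and/or cytoplasmic fluorescence is then quantified on a laser scanning cytometer. Activity is scored as signal gain against DMSO.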

Assay [5] addresses chimpanzee Androgen Receptor (AR), AR (gene 747460) (UniProt O97775). Nature of the assay: NVS_NR_cAR: NovaScreen (NVS) Nuclear Receptor Binding Assay for chimpanzee Androgen Receptor (AR) (AID 2283346).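 Also: a loss of bound radioligand signal versus DMSO counts as binding.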 The method in brief: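 Radioligand binding to chimpanzee AR expressed in Sf9/Sf21 cells, cell-free, measured 72 h after dosing by lysate-based scintillation counting. Loss of signal vs DMSO; initial duplicate screen at 25 uM, actives retested in concentration series.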

Assay [6] addresses bovine Estrogen Receptor (ER), ESR1 (gene 407238) (UniProt P49884). Nature of the assay: NVS_NR_bER: NovaScreen (NVS) Nuclear Receptor Binding Assay for bovine Estrogen Receptor (ER) (AID 2283345).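 Also: actives lower the bound radioligand count which means they displace the ER ligand.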 A digest of the protocol:
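Cell-free radioligand binding with bovine uterine membrane extracts, read 18 hours after dosing by scintillation counting. Loss of signal versus DMSO baseline indicates displacement. Primary screen run in duplicate at 25 uM, actives followed in concentration series.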

Inconclusive results are not listed. Calls of active or inactive are those of the source. The calls were made as follows: active = hit-call score of the fitted dose curve at least 0.9, where 1 is the maximum; inconclusive = response in the unintended direction; inactive = score below 0.9.

bovine Estrogen Receptor (ER), ESR1 (gene 407238), sequence (P49884 whole entry, looked up): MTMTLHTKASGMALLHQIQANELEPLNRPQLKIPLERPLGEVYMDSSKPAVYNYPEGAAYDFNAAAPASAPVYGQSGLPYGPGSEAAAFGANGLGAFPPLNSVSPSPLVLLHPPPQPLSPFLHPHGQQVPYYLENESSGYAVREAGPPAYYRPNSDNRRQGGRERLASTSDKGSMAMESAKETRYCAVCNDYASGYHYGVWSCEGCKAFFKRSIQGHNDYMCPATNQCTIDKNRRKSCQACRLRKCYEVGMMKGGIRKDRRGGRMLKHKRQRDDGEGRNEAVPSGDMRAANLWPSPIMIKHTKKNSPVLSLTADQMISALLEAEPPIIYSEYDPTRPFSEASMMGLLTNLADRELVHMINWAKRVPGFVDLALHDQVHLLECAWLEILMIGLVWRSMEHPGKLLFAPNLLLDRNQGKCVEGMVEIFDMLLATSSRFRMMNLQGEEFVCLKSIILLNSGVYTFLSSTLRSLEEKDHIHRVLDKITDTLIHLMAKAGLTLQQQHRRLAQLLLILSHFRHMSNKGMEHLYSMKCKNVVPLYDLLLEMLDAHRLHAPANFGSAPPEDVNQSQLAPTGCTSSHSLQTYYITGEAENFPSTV
Estrogen receptor (Homo sapiens), sequence (P03372 whole entry, looked up): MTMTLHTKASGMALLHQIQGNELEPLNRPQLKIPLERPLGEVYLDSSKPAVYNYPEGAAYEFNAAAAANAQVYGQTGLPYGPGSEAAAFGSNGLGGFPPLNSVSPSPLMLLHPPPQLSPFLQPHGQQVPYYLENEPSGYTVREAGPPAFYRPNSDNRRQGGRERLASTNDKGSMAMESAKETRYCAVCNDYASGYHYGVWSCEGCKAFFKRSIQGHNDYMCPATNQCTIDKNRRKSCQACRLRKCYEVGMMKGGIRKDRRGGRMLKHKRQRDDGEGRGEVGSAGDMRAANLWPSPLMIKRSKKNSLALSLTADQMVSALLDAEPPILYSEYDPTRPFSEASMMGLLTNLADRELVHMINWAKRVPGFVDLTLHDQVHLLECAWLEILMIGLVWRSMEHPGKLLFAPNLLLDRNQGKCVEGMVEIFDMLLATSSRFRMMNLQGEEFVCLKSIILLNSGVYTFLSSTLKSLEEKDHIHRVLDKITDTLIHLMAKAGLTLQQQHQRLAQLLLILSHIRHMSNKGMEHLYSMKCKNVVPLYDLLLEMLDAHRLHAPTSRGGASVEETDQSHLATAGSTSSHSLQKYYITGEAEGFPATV
chimpanzee Androgen Receptor (AR), AR (gene 747460), sequence (O97775 whole entry, looked up): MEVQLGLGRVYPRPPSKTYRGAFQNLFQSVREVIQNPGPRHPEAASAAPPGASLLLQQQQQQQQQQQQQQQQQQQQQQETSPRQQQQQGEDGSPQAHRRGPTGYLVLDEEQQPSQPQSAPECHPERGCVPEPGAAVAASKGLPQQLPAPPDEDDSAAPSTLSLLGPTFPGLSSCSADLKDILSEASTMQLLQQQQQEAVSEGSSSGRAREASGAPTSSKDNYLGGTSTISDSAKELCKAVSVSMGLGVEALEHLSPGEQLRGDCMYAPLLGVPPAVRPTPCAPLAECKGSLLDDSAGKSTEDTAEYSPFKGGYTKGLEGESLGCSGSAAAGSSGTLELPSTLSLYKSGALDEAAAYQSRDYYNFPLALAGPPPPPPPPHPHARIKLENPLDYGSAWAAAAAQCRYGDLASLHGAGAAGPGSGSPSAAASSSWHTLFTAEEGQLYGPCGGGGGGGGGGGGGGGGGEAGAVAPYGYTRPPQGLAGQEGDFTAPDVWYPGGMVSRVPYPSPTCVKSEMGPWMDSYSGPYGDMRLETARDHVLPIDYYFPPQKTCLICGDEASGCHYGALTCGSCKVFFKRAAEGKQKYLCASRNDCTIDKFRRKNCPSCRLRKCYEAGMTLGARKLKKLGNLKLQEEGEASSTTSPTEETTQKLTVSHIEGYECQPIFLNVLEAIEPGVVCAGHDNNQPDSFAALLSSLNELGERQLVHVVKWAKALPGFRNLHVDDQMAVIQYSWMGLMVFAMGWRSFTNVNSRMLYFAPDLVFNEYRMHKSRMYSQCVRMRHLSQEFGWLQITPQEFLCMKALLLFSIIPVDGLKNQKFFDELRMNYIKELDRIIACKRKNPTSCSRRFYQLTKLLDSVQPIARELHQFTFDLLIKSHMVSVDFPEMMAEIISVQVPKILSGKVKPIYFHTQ
rat Glycine Receptor, Strychnine-sensitive (GlyRStrySens), Glra1 (gene 25674), sequence (P07727 whole entry, looked up): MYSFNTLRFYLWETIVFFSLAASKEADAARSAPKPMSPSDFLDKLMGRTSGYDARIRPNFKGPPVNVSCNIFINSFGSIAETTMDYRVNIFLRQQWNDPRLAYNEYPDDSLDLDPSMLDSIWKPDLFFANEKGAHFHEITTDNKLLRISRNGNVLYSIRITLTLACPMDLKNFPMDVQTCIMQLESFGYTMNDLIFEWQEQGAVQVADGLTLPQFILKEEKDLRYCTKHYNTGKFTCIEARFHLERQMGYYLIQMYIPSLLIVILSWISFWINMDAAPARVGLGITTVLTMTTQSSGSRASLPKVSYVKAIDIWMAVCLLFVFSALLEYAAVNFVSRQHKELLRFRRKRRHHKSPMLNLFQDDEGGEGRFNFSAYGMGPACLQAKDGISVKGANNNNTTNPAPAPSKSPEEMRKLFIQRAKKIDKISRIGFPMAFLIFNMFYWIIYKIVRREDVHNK
rat Gamma-Aminobutyric Acid Type A Receptor BDZ, alpha 6 site (GABARa6), Gabra6 (gene 29708), sequence (P30191 whole entry, looked up): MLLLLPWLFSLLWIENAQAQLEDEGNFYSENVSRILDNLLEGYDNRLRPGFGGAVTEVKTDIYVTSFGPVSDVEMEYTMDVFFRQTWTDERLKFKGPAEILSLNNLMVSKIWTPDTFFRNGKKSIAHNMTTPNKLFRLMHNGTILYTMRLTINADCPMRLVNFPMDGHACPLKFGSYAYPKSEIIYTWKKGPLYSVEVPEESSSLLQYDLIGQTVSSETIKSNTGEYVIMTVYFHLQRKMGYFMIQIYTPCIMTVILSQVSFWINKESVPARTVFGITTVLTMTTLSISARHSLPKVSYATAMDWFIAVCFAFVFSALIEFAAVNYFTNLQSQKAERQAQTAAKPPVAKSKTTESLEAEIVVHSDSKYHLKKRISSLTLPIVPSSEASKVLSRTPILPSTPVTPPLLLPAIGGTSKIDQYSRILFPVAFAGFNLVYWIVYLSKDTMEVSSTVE

Take `CC(C)(O)c1cnn2c(-c3ccc(F)c(-c4c(F)cccc4C#N)c3)cnc2n1`: in assay [1], the compound was classed as inactive.
`Cc1ccc(N)c(N)c1`: in assay [1], the result was inactive.
In the case of `CCOC(=O)[C@]1(c2ccccc2)Oc2ccccc2[C@@H]1N`, the AC50 in assay [2] is 25 µM (active).
Take `Nc1ccc(Cc2ccc(N)cc2)cc1`: the call in assay [2] was inactive.
Consider `[O-][Cl+]O`, for which the compound was classed as inactive in assay [3] and in assay [4].
Turning to `COc1cc(C=O)cc2c1[C@H](COC(N)=O)[C@]1(OC(C)=O)ON2C[C@H]2[C@@H]1N2C(C)=O`, the outcome in assay [4] was inactive.
Regarding `CC(C)(C)C(O)(CCc1ccc(Cl)cc1)Cn1cncn1` (stereo unspecified), in assay [5], the AC50 is 14.9 µM (active).
For `CO[C@@H]1[C@H](OC(=O)NC(=O)CCl)CC[C@]2(CO2)[C@H]1[C@@]1(C)O[C@@H]1CC=C(C)C`, the result in assay [4] was inactive.
As to `ClC1=C(Cl)C2(Cl)C3C(Cl)C=CC3C1(Cl)C2(Cl)Cl` (stereo unspecified), the outcome in assay [4] was inactive.
Consider `Cn1cc(-c2ccccc2)c(=O)c(-c2cccc(C(F)(F)F)c2)c1`, for which the call in assay [4] was inactive.
`O=[N+]([O-])C(Br)(CO)CO`: in assay [4], the outcome was inactive.
On to `OCCOCCO`, for which the call in assay [4] was inactive.
On to `ClC1=C(Cl)[C@]2(Cl)[C@H]3[C@H]([C@@H]4C=C[C@H]3C4)[C@@]1(Cl)C2(Cl)Cl`, for which the compound was classed as inactive in assay [3] and in assay [4].
For `Oc1ccc2ccc3cccc4ccc1c2c34`, the AC50 in assay [5] is 8.27 µM (active).
`Cc1ccc([N+](=O)[O-])cc1`: the compound was classed as inactive in assay [6] and in assay [4].
Turning to `Nc1ccc(Oc2ccc(N)cc2)cc1`, the result in assay [5] was inactive.
For the compound `C[N+](C)(C)CC1CO1` (stereo unspecified), the result in assay [4] was inactive.
As to `O=C(Nc1ccccc1)c1ccccc1I`, the result in assay [3] and in assay [4] was inactive.
`CCCCCOC(=O)c1ccccc1C(=O)OCCCCC`: the compound was classed as inactive in assay [6]. For the same compound, the AC50 in assay [4] is 33.1 µM (active).
Take `Nc1ccc([N+](=O)[O-])cc1`: the AC50 in assay [5] is 25 µM (active).
As for `N#CC(Br)Br`, the result in assay [6] and in assay [4] was inactive.
Turning to `CC(C)COC(=O)c1ccccc1C(=O)OCC(C)C`, the outcome in assay [6] was inactive. Moreover, the AC50 in assay [4] is 46.5 µM (active).
As to `CCOc1cccc(C2(N3CCN(c4ccccc4)CC3)CCC(C)CC2)c1` (stereo unspecified), the result in assay [4] was inactive.
Take `OCCCBr`: the outcome in assay [4] was inactive.
With `Nc1ccc(Cl)cc1N`, the AC50 in assay [5] was 25 µM (active).
`CCC(C)c1ccc(O)cc1` (stereo unspecified): the AC50 in assay [5] was 23 µM (active).
Regarding `Clc1ccc(C(c2ccc(Cl)cc2)C(Cl)Cl)cc1`, the compound was classed as inactive in assay [3] and in assay [4].
For `CNC(=O)Oc1cccc2c1OC(C)(C)C2`, the compound was classed as inactive in assay [4].

As a reminder, the AC50 is the concentration giving half of the maximal activity seen.
